# Autofluor counter: compound fluorescence in toxin protease inhibitor counterscreen | hit rate 3.1% among 360,000 | compound autofluorescence counterscreen, microsphere flow cytometry; stronger effect = higher value | fluorescence intensity (test concentration not listed) | AID 624483; in the data active = fluorescence intensity above about 16000; inconclusive = no clear call, values can overlap the other calls
# BoNT F protease: BoNT/F light chain protease inhibitors, primary screen, biochemical, flow cytometry, MLPCN library | Botulinum neurotoxin type F light chain protease (Clostridium botulinum) | Multiplex microsphere protease cleavage assay | inhibition, % at 10 µM | hit rate 0.22% among 360,000 | AID 588497, 2011; in the data active = inhibition above about 35%, passing the limit was not always enough; inconclusive = no clear call, values can overlap the other calls; also: plate controls were buffer without enzyme for full effect and enzyme alone for no effect
# Anthrax LF prot: Bacillus anthracis LF protease inhibitors, primary screen, biochemical, multiplex microsphere, MLPCN library; Lethal factor (Bacillus anthracis), P15917; multiplex microsphere protease cleavage assay; inhibition, % at 10 µM; hit rate 0.12% among 360,000; also: plate controls were buffer without enzyme for full effect and enzyme alone for no effect
# Target sequence (P15917 whole entry, looked up): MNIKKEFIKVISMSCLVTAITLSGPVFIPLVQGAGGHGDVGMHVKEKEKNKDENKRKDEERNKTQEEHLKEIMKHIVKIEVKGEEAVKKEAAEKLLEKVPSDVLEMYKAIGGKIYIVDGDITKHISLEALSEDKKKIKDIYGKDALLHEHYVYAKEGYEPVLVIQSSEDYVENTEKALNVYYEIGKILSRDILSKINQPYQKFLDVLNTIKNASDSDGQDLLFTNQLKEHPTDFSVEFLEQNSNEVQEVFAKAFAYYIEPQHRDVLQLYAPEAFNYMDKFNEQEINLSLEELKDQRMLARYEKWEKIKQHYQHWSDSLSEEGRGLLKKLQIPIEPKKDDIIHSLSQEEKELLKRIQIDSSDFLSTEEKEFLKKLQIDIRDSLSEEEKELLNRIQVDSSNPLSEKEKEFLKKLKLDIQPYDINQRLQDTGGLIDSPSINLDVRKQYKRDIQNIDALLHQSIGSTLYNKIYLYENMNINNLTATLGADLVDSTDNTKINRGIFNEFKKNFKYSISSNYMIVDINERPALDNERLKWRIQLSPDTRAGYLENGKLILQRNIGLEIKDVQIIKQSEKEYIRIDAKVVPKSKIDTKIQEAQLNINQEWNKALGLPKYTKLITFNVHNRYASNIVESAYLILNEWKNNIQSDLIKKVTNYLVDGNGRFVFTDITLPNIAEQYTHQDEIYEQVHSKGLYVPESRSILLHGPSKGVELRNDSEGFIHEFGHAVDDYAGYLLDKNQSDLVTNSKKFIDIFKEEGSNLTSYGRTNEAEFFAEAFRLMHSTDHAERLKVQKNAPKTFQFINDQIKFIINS
# BoNT A protease: BoNT/A light chain protease inhibitors, primary screen, biochemical, flow cytometry, MLPCN library; inhibition, % at 10 µM; multiplex microsphere protease substrate cleavage; hit rate 0.17% among 360,000; Botulinum neurotoxin type A light chain protease (Clostridium botulinum A str. ATCC 3502); AID 588499, 2011; also: plate controls were buffer without enzyme for full effect and enzyme alone for no effect
# FBA Mtb inh: Mtb FBA enzyme inhibitors, primary screen, biochemical, fluorescence, strain H37Rv. Fructose-bisphosphate aldolase (Mycobacterium tuberculosis (strain ATCC 25618 / H37Rv)), …. hit rate 2.3% among 360,000. purified M. tuberculosis FBA, fluorescence read-out. AID 588726, 2011. inhibition, % at 1 µM; in the data active = inhibition above about 27%;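 also: 0% = vehicle and 100% = reference inhibitor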
# GDH-TPI inh: GDH-TPI coupling enzyme inhibitors, primary screen, artefact control for M. tuberculosis FBA inhibitor project, biochemical, absorbance, full deck. GDH-TPI coupled enzyme counterscreen, NADH absorbance. inhibition, % at 4.8 µM. hit rate 1.2% among 360,000; in the data active = inhibition above about 30%;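 also: 0% = DMSO wells and 100% = wells lacking the enzyme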
# An asterisk follows results filed as active; u = inconclusive; x = no result given; + = active, no number. In the library only some 6.7% were active in any assay of this set; here they are far more common. Rule as the data show it, unless noted: active = inhibition above about 30%; inconclusive = no clear call, values can overlap the other calls; inactive = below that.
SMILES,Autofluor counter,BoNT F protease,Anthrax LF prot,BoNT A protease,FBA Mtb inh,GDH-TPI inh
CCNc1nc(CC)nc2c1oc1ccccc12,21864*,5.2,-10.5,4.3,5.4,7.8
COc1ccc(NC(=O)c2csc3c2CCCC3)cc1,23873*,-3.1,-1.7,-1.2,-2.1,-1.2
COc1ccc(C2/C(=C(\O)c3ccc4c(c3)OCCO4)C(=O)C(=O)N2CCCN(C)C)c(OC)c1 (stereo not drawn),2372,4.9,-2.4,-0.8,-0.1,17.5
CC(=O)c1ccc(-c2ccc(C(=O)N3CCC(C(N)=O)CC3)o2)cc1,u,-4.4,-0.8,-0.5,117.9*,30.2
CCOC(=O)C1=C(CC)OC(N)=C(C#N)C1c1ccc(OC)cc1OC (stereo not drawn),19947*,6.9,1.1,u,-1.5,13.6
Cc1cccc(OC(C)C(=O)N2CCCc3ccccc32)c1 (stereo not drawn),2481,-6.8,0.5,0.3,2.7,15.0
Cc1nc2ccccc2c(=O)n1-c1ccc(NS(=O)(=O)c2ccccc2)cc1,4492,-1.4,-1.2,-0.4,0.2,-7.4
O=C(NNC(=S)Nc1ccccc1Cl)c1ccncc1,x,x,x,x,-3.4,33.8*
CC(=O)Nc1cccc(OCC(=O)NS(=O)(=O)c2ccc(C)cc2)c1,23647*,-2.9,-9.7,-2.0,2.1,2.8
COc1cc(C(c2c(C)[nH][nH]c2=O)c2c(C)[nH][nH]c2=O)ccc1OS(=O)(=O)c1ccc(C)cc1,4330,-9.7,-0.5,0.3,-3.9,3.6
Cc1ccccc1OCCC(=O)OCC(=O)Nc1ccc(C(N)=O)cc1,4364,-6.5,2.2,-0.1,-4.0,-1.2
CC1CCC(NC(=O)c2cc(C3CC3)nn2-c2ccccc2)CC1 (stereo not drawn),4075,-0.4,1.0,-0.1,+,7.5
O=C(N/N=C/c1c(O)n(-c2cccc3ccccc23)c(=O)[nH]c1=O)c1ccncc1,3693,u,10.2,-2.2,1.8,43.5*
CCOC(=O)N1CCN(c2ncnc3c2[nH]c2ccc(OC)cc23)CC1,3479,-34.3,-5.3,-3.0,124.7*,15.1
COc1cccc(C2C(C(=O)Nc3ccc(C)cc3C)=C(C)Nc3ncnn32)c1OC (stereo not drawn),19983*,1.6,-2.1,1.3,1.5,-10.8
Cc1ccc(C(=O)NC(=S)N2CC(C)OC(C)C2)cc1[N+](=O)[O-] (stereo not drawn),23557*,-1.1,-1.7,-0.8,-3.1,-3.0
O=C1OCC(Cn2c3ccccc3c3ccccc32)O1 (stereo not drawn),23400*,2.5,0.9,0.7,1.1,7.6
COc1ccc(CNC(=O)Cn2cnc3c(=O)n(C)c(=O)n(C)c32)cc1,21079*,-3.5,0.0,-3.1,1.3,-10.5
O=C(C1CCCC1)N1CCCC(Nc2ccccc2)C1 (stereo not drawn),5579,4.2,-2.1,0.4,-1.0,-12.3
CCOC(=O)N1CCC(NC(=O)c2cc(C)c3c(C)nn(-c4ccccc4)c3n2)CC1,19067*,6.8,-7.7,3.7,-1.0,-3.1
CC1CN(Cc2nc3c(c(=O)n(C)c(=O)n3C)n2Cc2ccccc2)CC(C)O1 (stereo not drawn),6003,-8.5,-1.1,-0.7,-1.2,5.8
CC(CC(=O)Nc1ccc2c(c1)c(=O)n(C)n2Cc1cccc(C(F)(F)F)c1)C(F)(F)F (stereo not drawn),3871,3.5,-3.2,-0.1,125.5*,4.9
COC(=O)Nc1ccc(S(=O)(=O)N2CCN(C)CC2)cc1,3352,7.4,-3.1,-1.0,2.6,-3.2
CSc1nc(SCC(=O)NCc2ccco2)c2c3c(sc2n1)COC(C)(C)C3,10952,-2.0,-1.0,0.4,17.9,36.0*
CC(C)NC(=O)c1ccc2c(c1)N(CC(=O)NC1CCCCC1)C(=O)C(C)(C)O2,5955,-4.1,-0.9,-0.3,-0.6,11.9
SMILES,Autofluor counter,BoNT F protease,Anthrax LF prot,BoNT A protease,FBA Mtb inh,GDH-TPI inh
O=C(Cc1ccccc1)N/N=C/c1ccc(-c2ccc([N+](=O)[O-])cc2)o1,2078,-1.2,1.1,2.6,-2.0,13.3
CS(=O)(=O)N1CC2CCCN2c2ccc(C(F)(F)F)cc21 (stereo not drawn),4464,-8.5,1.8,0.2,-0.2,-3.5
O=C(Nc1ccccc1)Nc1nc(-c2ccc(F)c(F)c2)cs1,3882,-0.9,4.7,2.0,5.1,5.2
Cc1nn(C)c2nc(-c3cccs3)cc(C(F)(F)F)c12,3340,2.0,-2.2,0.7,12.3,11.9
COc1ccc(-n2cccc2C=O)cc1,2784,-5.4,-1.4,-0.7,3.9,-1.9
Cc1cccc(OCc2n[nH]c(=S)o2)c1,24801*,0.5,1.2,-1.4,0.0,-0.6
Cc1ccc(N2CC(C(=O)Nc3ccccc3C(=O)NC3CCCCC3)CC2=O)cc1C (stereo not drawn),22887*,-3.7,0.1,u,-1.0,23.1
O=C(c1ccc2ccccc2c1)C1CCCN(C(=O)c2cnccn2)C1 (stereo not drawn),4406,-5.1,-0.8,-0.4,9.3,-1.6
O=C(c1ccccc1)c1cc2ccccc2o1,5301,1.1,1.3,-0.7,13.3,2.2
Clc1ccccc1-c1nnc2sc(-c3ccccn3)nn12,21229*,1.6,-2.3,u,-0.4,14.8
Cc1ccc(C(O)c2ncc(-c3ccc4ccccc4c3)[nH]2)c(C)c1 (stereo not drawn),3511,-11.4,-8.4,-0.6,16.5,3.5
O=C(CN1C(=O)NC(c2ccccc2)(c2ccccc2)C1=O)NCCc1ccc(F)cc1,4525,-0.6,3.3,-0.7,-3.3,2.3
COc1ccc(-c2nnn(CC(=O)N(C3CCCCC3)C(C)C(=O)NC3CCCC3)n2)cc1OC (stereo not drawn),23408*,-0.7,-3.3,-0.2,0.6,5.8
CC1CCN(c2cc(N)c(Cl)cc2[N+](=O)[O-])CC1,4706,-42.4,-0.9,-3.0,-5.5,5.2
CC(=O)CSc1nnc2c3ccccc3nc(C(C)(C)C)n12,3275,0.2,-1.7,0.3,7.2,5.6
O=C(COc1ccc2ccccc2c1)N1CCN(C(=O)c2ccco2)CC1,1905,1.4,1.9,1.1,-5.0,9.9
Cc1ccc(NC(=O)CS(=O)CC(=O)NC(C)CCc2ccco2)cc1Cl (stereo not drawn),23396*,-0.1,-1.5,0.9,3.9,7.0
O=C1OC(c2ccc(Br)cc2)=N/C1=C\N1CC2CC(C1)c1cccc(=O)n1C2 (stereo not drawn),4510,-1.4,-6.7,-1.6,-3.9,55.8*
O=C(NC1CCCCC1)NC12CC3CC(CC(C3)C1)C2,2636,-5.1,0.9,-0.4,0.7,8.9
Cc1cc(C)nc(-n2ncc3c2CC(c2ccc(F)cc2)CC3=O)n1 (stereo not drawn),3173,-5.9,-8.4,-0.4,4.3,4.9
Cc1ccc(/C=N/Nc2cn[nH]c(=O)n2)o1,2543,-2.2,0.4,-1.1,-2.7,32.6*
CCOC(=O)CNc1c(-c2ccc(O)cc2)nc2ccc(Cl)cn12,23767*,0.3,-6.2,-0.9,4.7,16.2
COc1ccc(/C=N/NC(=S)Nc2ccccc2)cc1COc1ccc(F)cc1,4353,28.9,-5.4,5.0,0.1,8.0
